MCF10A rereplic – DNA re-replication induction in MCF 10a cells; Potency, µM (doses to about 46.1 µM), for inactives: top-dose activity, positive = re-replication, usual class: activators; MCF 10A DNA re-replication, Hoechst nuclear intensity, 48 h; actives 2.9% (n = 350,000); further: potency means the concentration at half of the fitted maximal effect; % of control where 0% means no effect; nearly all actives have a fitted effect of over 50% in size
KB-V1 cytotox – KB-V1 MDR subline cytotoxicity. KB-V1 MDR cells viability, CellTiter-Glo, 72 h. Potency, µM (highest dose often 46.1 µM), actives largely listed as cytotoxic. actives 3.4% (n = 400,000). AID 1347076; further: potency means the concentration at half of the fitted maximal effect; on the % scale 0 is the no-effect control and ±100 the full control effect; nearly all actives have a fitted effect of over 60% in size
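Following 72 h at 37 degrees C with compound, KB-V1 cell viability was read by CellTiter-Glo luminescence, medium being phenol-red-free DMEM plus 10% FBS; concentration-response parameters came from normalized, curve-fitted qHTS data.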
IL-1B inflam inh – inflammasome signaling inhibition, IL-1 beta readout. activity change, % at 57.5 µM. AID 743279. THP-1 LPS/ATP IL-1B secretion, AlphaLISA, 16 h; active compounds read low. actives 4.7% (n = 360,000); in the data active means activity change below about -50%; inconclusive means mostly about -30% to -49%; further: on the % scale 0 is the no-effect control and ±100 the full control effect
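Secreted IL-1B measured by AlphaLISA bead assay after 16 h compound exposure of THP-1 cells; compounds (final up to 57.5 uM) added 1 h before LPS (250 ng/mL) and ATP (1.25 mM) stimulation; lower signal means less secretion.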
SW480 rerep – induces DNA re-replication in SW480 colon adenocarcinoma cells; SW480 DNA re-replication, Hoechst DNA content imaging, 48 h; Potency, µM (series often up to 46.1 µM), for the others: at the highest dose re-replication activation, actives largely listed as activators; actives 1.8% (n = 340,000); further: potency means the concentration at half of the fitted maximal effect; % of control where 0% means no effect; nearly all actives have a fitted effect of over 55% in size
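Image-based read-out: total Hoechst fluorescence of nuclei (405 nm excitation, 500-530 nm emission), with hits raising the fraction of high-intensity nuclei. SW480 colon cells incubated 48 hr with compounds at 37 C.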
KB-3-1 tox – KB-3-1 parental cell cytotoxicity | KB-3-1 viability, CellTiter-Glo ATP luminescence, 72 h | Potency, µM (doses to about 46.1 µM), hits mostly cytotoxic | actives 1.4% (n = 400,000) | AID 1347075; further: potency means the concentration at half of the fitted maximal effect; on the % scale 0 is the no-effect control and ±100 the full control effect; nearly all actives have a fitted effect of over 60% in size
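Screening of KB-3-1 cells (DMEM, 10% FBS, phenol-red free) ran from lowest to highest compound concentration; after 72 h at 37 °C viability was read luminescently and curves fitted.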
Active calls of the source: *; ! = a repeat was not active; [ ] = remark or other dose. Compounds with a hit are over-represented: about 9.9% of the library has one in this group of screens. Unless noted, the call rests on the fitted dose curve; in most records, active means well fitted curve in the direction sought with a large enough effect; inconclusive means small, poorly fitted or top-dose-only effect, or another doubt; inactive means no such curve, though single readings can be large; an effect the other way counts as inactive or inconclusive.

For Fc1ccccc1-c1n[nH]c(=S)n1Cc1ccccc1 the results were MCF10A rereplic -8.9%, KB-V1 cytotox inactive, IL-1B inflam inh 11.6, SW480 rerep inconclusive and KB-3-1 tox inactive.
Screening CCC(C)N1C(=O)/C(=C\c2cnc(N(C)C)nc2)C(=O)NC1=S (stereo not given) returned MCF10A rereplic inconclusive, KB-V1 cytotox inactive, IL-1B inflam inh -52.4*, SW480 rerep 19.0% and KB-3-1 tox inactive.
For COc1ccc(OC)c(N2C(=O)NC(=O)/C(=C/c3ccc([N+](=O)[O-])s3)C2=O)c1 the results were MCF10A rereplic -8.2%, KB-V1 cytotox inactive, IL-1B inflam inh -73.2*, SW480 rerep -12.8% and KB-3-1 tox inactive.
Screening Cc1cccc(C2CC(=O)Oc3c2c(=O)oc2ccccc32)c1 (stereo not given) returned KB-V1 cytotox inactive and KB-3-1 tox inactive.
Screening CCOP(=O)(OCC)C(O)c1ccc(N(C)C)cc1 (stereo not given) returned MCF10A rereplic -8.6%, KB-V1 cytotox inactive, IL-1B inflam inh -10.7, SW480 rerep -28.2% and KB-3-1 tox inactive.
Screening CC[N+]12CCC(CC1)C(=C(c1ccccc1)c1ccccc1)C2 returned MCF10A rereplic 21.8%, KB-V1 cytotox inactive, IL-1B inflam inh 0.0, SW480 rerep 4.4% and KB-3-1 tox 14.6µM*.
CN1C(=O)C(=Cc2ccc(OCCN(C)c3ccccn3)cc2)C(=O)N(C)C1=O was read as MCF10A rereplic 0.411µM*, KB-V1 cytotox inconclusive, IL-1B inflam inh 10.9, SW480 rerep -23.2% and KB-3-1 tox inactive.
`OCC1OC(O)CC(O)C1O` (stereo not given) gave MCF10A rereplic inconclusive, KB-V1 cytotox inactive, IL-1B inflam inh 8.3, SW480 rerep -6.5% and KB-3-1 tox inactive.
CSCc1nnc2n1-c1ccc(Cl)cc1C(c1ccccc1)=NC2 was read as MCF10A rereplic 17.8%, KB-V1 cytotox 16.4µM*, IL-1B inflam inh -7.5, SW480 rerep 0.1% and KB-3-1 tox inconclusive.
For Cn1nc(-c2ccccc2)nc2c(=O)n(C)c(=O)nc1-2 the results were KB-V1 cytotox 5.8µM* and KB-3-1 tox 4.61µM*.
Cc1ccc(C=C2C(Cl)=C(Cl)C(Cl)=C2Cl)cc1 was read as MCF10A rereplic inconclusive, KB-V1 cytotox inconclusive, IL-1B inflam inh -5.6, SW480 rerep inconclusive and KB-3-1 tox inconclusive.
`CC(C)CNC(=O)c1c(N)n(Cc2ccc3c(c2)OCO3)c2nc3ccccc3nc12` gave MCF10A rereplic inconclusive, KB-V1 cytotox inconclusive, IL-1B inflam inh inconclusive, SW480 rerep 2.59µM* and KB-3-1 tox inconclusive.
CCOP(=O)(NC(C)C)Oc1ccc(SC)c(C)c1 (stereo not given) was read as MCF10A rereplic 20.6%, KB-V1 cytotox inactive, IL-1B inflam inh -2.4, SW480 rerep -13.5% and KB-3-1 tox inactive.
`COc1cc(C2c3cc4c(c(O)c3CC3COC(=O)C32)OCO4)cc(OC)c1OC` (stereo not given) gave MCF10A rereplic inconclusive, KB-V1 cytotox 0.184µM*!, IL-1B inflam inh 24.1, SW480 rerep 0.0517µM* and KB-3-1 tox 0.0082µM*!.
For CC1c2ccccc2-n2nncc2CN1C (stereo not given) the results were MCF10A rereplic -3.1%, KB-V1 cytotox inactive, IL-1B inflam inh 10.4, SW480 rerep -5.7% and KB-3-1 tox inactive.
Screening Cc1ccc(-n2sc3ccccc3c2=O)cc1 returned MCF10A rereplic inconclusive, KB-V1 cytotox inconclusive, IL-1B inflam inh -103.0*, SW480 rerep inconclusive and KB-3-1 tox inconclusive.
CCOC(=O)CSc1nn(-c2ccccc2)c(=S)s1 was read as MCF10A rereplic 6.9%, KB-V1 cytotox inactive, IL-1B inflam inh 11.7, SW480 rerep -7.3% and KB-3-1 tox inactive.
Screening COc1ccc(C)cc1NC(=O)N(Cc1ccc2c(c1)OCO2)C1CCN(Cc2ccccc2)CC1 returned KB-V1 cytotox inactive and KB-3-1 tox inactive.
For CCn1c(C)c(C(=O)Nc2ccc(OC)cc2)c2cc(OC)ccc21 the results were MCF10A rereplic -1.4%, KB-V1 cytotox inactive, IL-1B inflam inh 15.1, SW480 rerep 9.9% and KB-3-1 tox inactive.
Screening O=C1NCN(c2ccccc2)C12CCN(C(c1cccc3ccccc13)c1nnnn1C1CCCC1)CC2 (stereo not given) returned KB-V1 cytotox inconclusive, IL-1B inflam inh -62.0* and KB-3-1 tox inconclusive.

Screening results: PubChem BioAssay, National Center for Advancing Translational Sciences (NCATS)
